Laboratory results from PubChem BioAssay (Tox21).
The source made the active and inactive calls. Where a call stands in place of a potency, no number is given. Calls come from the whole dose curve; as a rule, active = well fitted curve in the direction sought with a large enough effect in the signal ratio in the repeat runs (not every such curve was filed as active); inconclusive = weak or mixed curves, or effect the other way; inactive = no such curve, though single readings can be large or run the other way; the % refers to the signal ratio. Positions of bridges follow the written chain, without caps; N, C: chain ends. Non-standard residues stand in square brackets, D forms with d. Residues, ends and D or L forms follow the SMILES beside them. *: point of attachment. X2 = CC[C@H](C)CCCCC(=O)*; Orn = NCCC[C@H](N)C(=O)O; Dab = NCC[C@H](N)C(=O)O; Mpa = O=C(O)CCS

Each compound was assayed against Estrogen receptor (Homo sapiens) (UniProt P03372) (assay: qHTS assay to identify small molecule antagonists of the estrogen receptor alpha (ER-alpha) signaling pathway (AID 743069)). Settings: HEK293 ER-alpha-UAS-bla, beta-lactamase ratio, antagonist mode; series mostly up to 69.4 µM.
Procedure, shortened: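 Screening used a UAS-driven beta-lactamase reporter integrated into HEK293 cells expressing ER-alpha, stimulated with 17beta-estradiol alongside test compounds over 18 hr at 37C; signal came from LiveBLAzer B/G FRET fluorescence.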
Potency is the fitted concentration of half-maximal effect.

Chain of Estrogen receptor (Homo sapiens) (P03372 whole entry, looked up): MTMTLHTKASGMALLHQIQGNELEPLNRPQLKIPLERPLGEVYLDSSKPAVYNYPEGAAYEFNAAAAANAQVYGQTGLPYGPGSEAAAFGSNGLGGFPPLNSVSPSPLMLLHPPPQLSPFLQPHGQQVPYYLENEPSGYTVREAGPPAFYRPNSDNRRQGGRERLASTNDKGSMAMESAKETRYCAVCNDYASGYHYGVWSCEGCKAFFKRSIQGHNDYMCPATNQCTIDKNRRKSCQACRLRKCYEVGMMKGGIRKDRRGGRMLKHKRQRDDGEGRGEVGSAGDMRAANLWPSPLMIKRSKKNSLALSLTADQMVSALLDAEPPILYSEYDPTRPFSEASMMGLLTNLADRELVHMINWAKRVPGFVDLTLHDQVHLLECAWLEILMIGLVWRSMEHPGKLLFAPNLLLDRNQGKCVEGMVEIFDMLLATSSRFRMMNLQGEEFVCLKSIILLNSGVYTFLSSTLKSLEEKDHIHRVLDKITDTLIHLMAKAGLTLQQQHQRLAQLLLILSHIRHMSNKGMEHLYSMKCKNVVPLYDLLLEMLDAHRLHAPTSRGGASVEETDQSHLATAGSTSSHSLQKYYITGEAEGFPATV

Compound | Potency
O=C(O)c1cccc(/C=C2/C[C@@H]3[C@@H](/C=C/[C@@H](O)C4CCCCC4)[C@H](O)C[C@@H]3O2)c1 | inactive
CC1(C)S[C@@H]2[C@H](NC(=O)[C@H](N)c3ccccc3)C(=O)N2[C@H]1C(=O)OCOC(=O)[C@@H]1N2C(=O)C[C@H]2S(=O)(=O)C1(C)C | 13.4 µM [inconclusive] (active)
NCCC(=O)[N-][C@@H](Cc1cnc[nH]1)C(=O)O.[Zn] | inactive
CNc1cc(OC)c(C(=O)N[C@H]2CCN(Cc3ccccc3)[C@H]2C)cc1Cl | inactive
OC[C@H]1O[C@@H](n2cnc3c2NC=NC[C@H]3O)C[C@@H]1O | inactive
CCCC(=O)Nc1c(I)cc(I)c(CC(CC)C(=O)O)c1I (stereo unspecified) | inactive
O=P(O)(O)OC(CO)CO | inactive
CCCCCCCCCCCCCCCC(=O)O[C@@H]1[C@@H](O)[C@@H](O)[C@@H]([C@H](NC(=O)[C@@H]2C[C@@H](CCC)CN2C)[C@H](C)Cl)O[C@@H]1SC | inactive
CC(=O)O[C@H]1C[C@@]2(C)[C@@H](C[C@@H](O)[C@H]3[C@@]4(C)CC[C@@H](O)[C@@H](C)[C@@H]4CC[C@@]32C)/C1=C(\CCC=C(C)C)C(=O)O | inactive
C[C@H](CSC(=O)c1ccccc1)C(=O)N1C[C@@H](Sc2ccccc2)C[C@H]1C(=O)O | inactive
O=S(O)CNc1ccc(S(=O)(=O)c2ccc(NCS(=O)O)cc2)cc1 | inactive
CC(=O)O[C@H]1C[C@@H]2CC[C@@H]3[C@H](CC[C@@]4(C)[C@H]3C[C@H](N3CC[N+](C)(C)CC3)[C@@H]4OC(C)=O)[C@@]2(C)C[C@@H]1N1CC[N+](C)(C)CC1 | inactive
O=C1O[C@H]2[C@H](O)[C@@H]1OC(O)[C@H]2O (stereo partly specified) | inactive
CC[C@H]1OC(=O)[C@H](C)[C@@H](O[C@H]2C[C@@](C)(OC)[C@@H](O)[C@H](C)O2)[C@H](C)[C@@H](O[C@@H]2O[C@H](C)C[C@H](N(C)C)[C@H]2O)[C@](C)(O)C[C@@H](C)[C@@H]2N[C@@H](COCCOC)O[C@@H]([C@H]2C)[C@]1(C)O | inactive
Cn1c(=O)c2c(ncn2CCOC(=O)C(C)(C)Oc2ccc(Cl)cc2)n(C)c1=O | inactive
O=C(O)c1ccc(OCCn2ccnc2)cc1 | inactive

Compound | Potency
CO[C@@H]1[C@@H](O[C@@H]2O[C@H](C)[C@@H](O[C@H]3C[C@@](C)(O)[C@@H](OC(=O)CC(C)C)[C@H](C)O3)[C@H](N(C)C)[C@H]2O)[C@@H](CC=O)C[C@@H](C)[C@@H](O)/C=C/C=C/C[C@@H](C)OC(=O)C[C@H]1O | inactive
CCN(CC)CCOc1ccc2nc(N(C)C)sc2c1 | inactive
COc1cc([C@@H]2c3cc4c(cc3C(O[C@@H]3O[C@@H]5COC(c6cccs6)O[C@H]5[C@H](O)[C@H]3O)C3COC(=O)[C@@H]32)OCO4)cc(OC)c1O (stereo partly specified) | 6.74 µM [inconclusive] (active)
COCC1=C(C(=O)OC(C)OC(=O)OC(C)C)N2C(=O)[C@@H](NC(=O)/C(=N\OC)c3csc(N)n3)[C@H]2SC1 (stereo partly specified) | inactive
Cc1cccc(C)c1Nc1ncccc1C(=O)O | inactive
CC1=C(/C=C/C(C)=C/C=C/C(C)=C/C=C/C=C(C)/C=C/C=C(C)/C=C/C2=C(C)C(=O)CCC2(C)C)C(C)(C)CCC1=O | inactive
O=C1C(=O)c2ncccc2-c2cccnc21 | inactive
CC[C@H](C)CCCCC(=O)N[C@@H](CCN)C(=O)N[C@H](C(=O)N[C@@H](CCN)C(=O)N[C@H]1CCNC(=O)[C@H]([C@@H](C)O)NC(=O)[C@H](CCN)NC(=O)[C@H](CCN)NC(=O)[C@H](CC(C)C)NC(=O)[C@@H](CC(C)C)NC(=O)[C@H](CCN)NC1=O)[C@@H](C)O (X2-[Dab]T[Dab][Dab][Dab][dL]L[Dab][Dab]T; lactam 4-C) | inactive
O=C(NCCNCC(O)COc1ccc(O)cc1)N1CCOCC1 (stereo unspecified) | inactive
CCOc1ccc(C[C@H]2NC(=O)CCSSC[C@@H](C(=O)N3CCC[C@H]3C(=O)N[C@@H](CCCN)C(=O)NCC(N)=O)NC(=O)[C@H](CC(N)=O)NC(=O)[C@H]([C@@H](C)O)NC(=O)[C@H]([C@@H](C)CC)NC2=O)cc1 ([Mpa][dY](Et)ITNCP[Orn]G-NH2; disulfide 1-6) | inactive
CC(C)CN(C[C@@H](O)[C@H](Cc1ccccc1)NC(=O)O[C@H]1CO[C@H]2OCC[C@H]21)S(=O)(=O)c1ccc(N)cc1 | inactive
CC(=O)O[C@H]1C(=O)[C@@]2(C)[C@H]([C@H](OC(=O)c3ccccc3)[C@]3(O)C[C@H](OC(=O)[C@H](O)[C@@H](NC(=O)c4ccccc4)c4ccccc4)C(C)=C1C3(C)C)[C@]1(OC(C)=O)CO[C@@H]1C[C@@H]2O | inactive
CCC(=O)NS(=O)(=O)c1ccc(-c2c(-c3ccccc3)noc2C)cc1 | inactive
CN(C(=O)CO)c1c(I)c(C(=O)NCC(O)CO)c(I)c(C(=O)NCC(O)CO)c1I (stereo unspecified) | inactive
CC(C(=O)O)c1ccc(N2Cc3ccccc3C2=O)cc1 (stereo unspecified) | inactive
